Results: PubChem BioAssay AID1645858 (Buhrlage Lab, Dana-Farber Cancer Institute and Novartis …, 2021)
Hit rate of the full screen: of about 47,000 compounds, about 330 (0.7%) were called active. No stated cut-off is given here; in the data, active means inhibition above about 30%; inactive means the rest. What follows is part of a selection rich in actives, with near analogues and random picks from the rest.

What follows are compounds tested against OTU domain-containing protein 3 (Homo sapiens) (UniProt Q5T2D3) (assay: blocks human OTUD3 ubiquitin-rhodamine cleavage (AID 1645858)). Conditions: purified OTUD3, Ub-rhodamine fluorescence, 2 h; at 25 µM; active compounds read high.
OTU domain-containing protein 3 (Homo sapiens), sequence (Q5T2D3 whole entry, looked up, the tested form may be a part): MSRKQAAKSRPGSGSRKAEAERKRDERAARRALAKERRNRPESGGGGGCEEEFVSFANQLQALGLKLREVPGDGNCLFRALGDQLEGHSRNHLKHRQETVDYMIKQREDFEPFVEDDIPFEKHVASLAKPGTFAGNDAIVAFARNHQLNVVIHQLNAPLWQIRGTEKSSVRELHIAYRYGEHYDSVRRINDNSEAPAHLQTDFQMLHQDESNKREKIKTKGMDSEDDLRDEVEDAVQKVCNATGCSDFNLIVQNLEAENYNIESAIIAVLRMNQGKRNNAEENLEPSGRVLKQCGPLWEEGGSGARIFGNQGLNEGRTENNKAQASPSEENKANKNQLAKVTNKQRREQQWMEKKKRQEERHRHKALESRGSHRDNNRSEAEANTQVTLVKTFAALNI

inhibition, inactive:
COc1cccc(NC(=O)C(Sc2cccc(NC(=O)c3ccccc3F)c2)c2ccccc2)c1 (centres undefined) 15.7%
Clc1ccccc1-c1nc2nc3ccccc3nc2n1CC1CCCO1 (centres undefined) -16%
CC(NC(=O)c1ncoc1-c1ccc(F)cc1)c1ccccn1 (centres undefined) 3.88%
O=C(COc1cccc2ccc(N3CCC(Cc4ccccc4)CC3)nc12)Nc1cccc(F)c1 21.8%
Cc1nn(CC(C)C)c(C)c1CC(=O)N1CCCC1c1cnn(C)c1 (centres undefined) -0.626%
O=C(Cc1c(Cl)cccc1Cl)NCc1cccc(C(F)(F)F)c1 4.26%
O=C(CNS(=O)(=O)/C=C/c1ccccc1)N1CCCC(c2nc3ccccc3s2)C1 (centres undefined) -13.9%
COc1ccccc1CCN[C@H]1CS(=O)(=O)C[C@@H]1S(=O)(=O)c1ccccc1 2.36%
COc1ccc(N2CC(C(=O)OCC(=O)Nc3ccc(F)cc3)CC2=O)cc1 (centres undefined) -3.39%
C[C@@H]1CC[C@H]2C(CN3CCCC(C)(C)C3)C(=O)O[C@]23[C@H]1CC[C@@]1(C)O[C@@H]31 (some centres undefined) -0.238%
COc1ccc(/C=C/C(=O)Nc2ccc3c(c2)OCCO3)cc1Br -13.2%
OC1CCC(Nc2nc(CN3CCOCC3)nc3sc4c(c23)CCC4)CC1 (centres undefined) 1.88%
COc1ccc(-c2ocnc2C(=O)NCc2ccc(OC)c(OC)c2)cc1 -9.98%
NC(=O)CC[C@H](NC(=O)[C@@H]1CCCN1C(=O)[C@H](Cc1ccccc1)n1c(=O)[nH]c2ccccc2c1=O)C(=O)O -2.35%
N#Cc1cccc(CN2CC[C@@H]3[C@@H](CO[C@@H]3CNc3ncccn3)C2)c1 0.273%
CCC(=O)Nc1nc2cc(NC(=O)c3ccc(OC)cc3)ccc2s1 17.4%
CN(C)c1cccc(C(=O)OCC(=O)Nc2ccc(Cl)cn2)c1 1.07%
N#Cc1c(N)nc2c(c1N)CC(C(F)(F)F)O2 (centres undefined) -4.36%
Cc1cccc(Nc2nccnc2C2CCCN2C(=O)c2ccnnc2)n1 (centres undefined) 10.1%
COCCN1[C@H]2CCN(Cc3ccccn3)CC[C@@H]2Oc2ccccc2S1(=O)=O 7.81%
N[C@@H]1C[C@@H](Oc2cccnc2)[C@H](O)[C@H]1N1CCN(c2ccccc2)CC1 -8.12%
CC(=O)N1Cc2ccccc2CC2(CCN(Cc3cccnc3)CC2)C1 4.03%
Cc1nc2n(n1)CCN(C(=O)c1cc(-c3cccs3)[nH]n1)C2 0.034%
NS(=O)(=O)c1ccc(NS(=O)(=O)c2ccc(NC(=O)c3ccccc3)cc2)cc1 4.22%
CC(=O)c1sc(NC(=O)c2ccc(S(=O)(=O)N3CC(C)CC(C)C3)cc2)nc1C (centres undefined) 4.19%
CN1C[C@H]2CCN(S(=O)(=O)c3ccc(OC(F)(F)F)cc3)C[C@H]21 5.38%
Cc1ccc(S(=O)(=O)NCCc2nnc3ccc(SCC(=O)NCc4ccc5c(c4)OCO5)nn23)cc1 11.1%
CCc1cc(C(=O)NCc2ccccc2)nc2ccnn12 -0.736%
O=C(Cn1c(=O)n(Cc2ccc3c(c2)OCO3)c(=O)c2ccccc21)NCc1ccco1 0.529%
Cc1cc(Cl)ccc1NC(=O)c1ccc(=O)[nH]c1 -2.31%
CCn1c(CNC(=O)c2ccco2)nnc1SCC(=O)Nc1cccc(F)c1 0.153%
CN1CCN(c2nc3c(s2)CN(C(=O)c2ccnn2C)CC3)CC1 -25.7%
CCCNC(=O)c1cc(N2CCCC2)n2nccc2n1 -68.7%
Cc1cc(C(=O)N2CCCCC2c2[nH]ncc2C)c2c(C)noc2n1 (centres undefined) 11.6%
Cc1cc(S(=O)(=O)N2CC=C(c3c(C)[nH]c4ccccc34)CC2)ccc1F -29.4%
O=C(CCc1nnc2n(CCc3ccccc3)c(=O)c3ccccc3n12)N1CCOCC1 4.98%
Clc1ccc(C2NC3=NCN(Cc4ccco4)CN3c3nc4ccccc4n32)cc1 (centres undefined) 11.6%
COc1cccc(-c2ocnc2C(=O)NCc2ccc(OC)c(OC)c2)c1 -12.9%
O=C(NCc1cccnc1)C1CCN(c2cnc(N3CCCCCC3)nc2)CC1 -16.6%
O=C(Cn1cnc2ccccc21)N1CC(c2nc(-c3ccncc3)no2)C1 -2.15%
CCN(CC)S(=O)(=O)c1ccc(C(=O)Nc2sc(C)c(C)c2C(N)=O)cc1 -4.61%
Cc1ccc(S(=O)(=O)c2cn(CC(=O)NC3CCCC3)c3nc(C)ccc3c2=O)cc1 -8.29%
Cc1coc2c(C)c3oc(=O)c(CC(=O)N4CC[C@@]5(O)CCCC[C@H]5C4)c(C)c3cc12 -9.33%
O=C(N[C@@H]1C[C@@H](Oc2cccnc2)[C@H](O)[C@H]1N1CCCCC1)c1ccccn1 -9.39%
Cc1ccc(NC(=O)C2CCN(S(=O)(=O)c3cnc[nH]3)CC2)cc1Cl -2.32%
O=C(Cc1c[nH]c2ccccc12)NC1(c2nc(-c3ccncc3)no2)CCCCC1 -15.9%
Clc1ccc(CNC2CCN(Cc3ccccc3)C2)cc1Cl (centres undefined) 5.2%
O=C(CSC1=NC2(CCCCC2)Nc2ccccc21)Nc1cccc(F)c1 -11.6%
Cc1nn(-c2ccc(F)cc2F)c2c1C(C(=O)c1cc3ccccc3o1)CC(=O)N2 (centres undefined) -3.81%
COC(=O)c1ccc(CN(C)C(=O)c2ccc(-c3nnc(-c4ccccc4)o3)cc2)cc1 -0.482%
COc1ccccc1Cn1cnc2c([nH]c3cc(OC)c(OC)cc32)c1=O 0.0298%
O=C(O)CC1(CC(=O)Nc2ccc(Oc3ccccc3)cc2)CCCC1 15.9%
Cc1nc(-c2ncc[nH]2)cc(C2CCCCN2S(=O)(=O)N(C)C)n1 (centres undefined) -4.61%
CC1CN(S(=O)(=O)c2cccc(Cl)c2)Cc2ccccc2N1C (centres undefined) -2.48%
Cc1ccc(S(=O)(=O)N2C[C@H]3NC(=O)c4ccccc4C(=O)[C@@]3(C)C2)cc1 -3.74%
O[C@H]1[C@H](NCc2cnc3ccccc3c2)[C@@H](c2cncnc2)C[C@H]1O -7.7%
O=C(NC1CCN(Cc2ccccc2)CC1)c1cc2cn(C3CC3)cc2s1 -34.6%
CCCc1cc(=O)[nH]c2nnc(SCC(=O)N(CC)CC)n12 -0.85%
FC(F)(F)c1cc(N2CCCCC2)nc(-c2ccccn2)n1 -3.6%
NS(=O)(=O)c1cccc(CNC(=O)C2(c3ccccc3)CCC2)c1 0.73%
C=C1CCC2[C@](C)(CCC[C@]2(C)C(=O)OC)[C@H]1CCc1ccoc1C[N+](C)(C)Cc1ccccc1 (some centres undefined) 22.7%
Cc1nn(-c2cccc(F)c2)c2c1c(C)c(CCC(=O)NCc1ccccn1)c(=O)n2C 8.09%
CC(C)(C)C(=O)c1cn(CC(=O)N2CCc3ccccc3C2)c2ccccc12 0.535%
Cc1cc2n(n1)CCCN2C(=O)CCC(=O)N1CCN(c2ccc(F)cc2)CC1 7.75%
CCNC1CN(C(=O)Cn2nnc3ccccc32)C2(CCCCC2)C1 (centres undefined) 2.28%
Cc1cc(C)nc(N(C(=O)C2CC2)c2ccc(OC(F)(F)F)cc2)n1 -7.68%
COc1ccc(N2CC(c3nnc(NC(=O)CCc4ccccc4)s3)CC2=O)cc1 (centres undefined) 17.9%
Cc1ccc(NC(=O)N2CCCC2c2cc(C)on2)c(Cl)c1 (centres undefined) -2.99%
CCCNc1c(NC(=O)C2CC(=O)N(c3ccccc3)C2)c(=O)oc2ccccc12 (centres undefined) 21.6%

inhibition, active:
Cc1cc(O)c(=O)cc2c1C[C@H]1CC(C)(C)/C=C/C[C@@]3(C)Oc4cc(=O)c(O)cc(C)c4C[C@@H]3C[C@H](O)[C@]1(C)O2 33.2%
CC(C)=CCC(O)C1=CC(=O)c2c(O)ccc(O)c2C1=O (centres undefined) 94.7%
C=C1CCC2[C@](C)(CCC[C@]2(C)C(=O)OC)[C@H]1CCc1ccoc1/C=C/C(=O)O (some centres undefined) 57.1%
c1ccc(-c2ccc(NCc3ccc4c(c3)OCO4)nn2)cc1 43.5%
N#Cc1ccc(NC(=O)Nc2cccn(Cc3ccccc3F)c2=O)cc1 37.7%
